Assay results: PubChem BioAssay (NCI)
The panel holds about 83,000 compounds, 20% with a hit somewhere; the sample as a whole holds those more often.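 Assay: single dose, 48 h. Readout: percent growth (0 = no net growth; negative = cell death). Active: <10.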 The source made the active and inactive calls.

Assays:
Test in all cases: NCI-60 one-dose screen, 48 h (100 = growth as untreated, 0 = no growth, -100 = all killed)
Details in all cases: 10 µM unless noted
[1] = tested on: SR leukemia
[2] = tested on: RPMI-8226 leukemia
[3] = tested on: OVCAR-8 ovarian
[4] = tested on: OVCAR-5 ovarian
[5] = tested on: OVCAR-4 ovarian
[6] = tested on: SK-OV-3 ovarian
[7] = tested on: IGROV1 ovarian
[8] = tested on: OVCAR-3 ovarian
[9] = tested on: HS 578T breast
[10] = tested on: NCI/ADR-RES ovarian

Measured: growth

CCOC(=O)c1c(NC(=O)c2ccc(C(C)(C)C)cc2)sc2cc(OCCN3CCCCC3)ccc12
inactive: [1] 16.5% | [2] 14.6% | [3] 93.4% | [4] 91.8% | [5] 102% | [6] 106% | [7] 74.9% | [8] 74.8% | [9] 96.5% | [10] 88.3%

Nc1ccc(-c2nnc(SCc3ccc(O)c4ncccc34)n2-c2ccccc2)cc1
inactive: [1] 36.5% | [2] 11.6% | [3] 12.5% | [4] 34.4% | [5] 12.4% | [7] 14.3% | [8] 19.2% | [10] 45.2%
active: [6] 8.19% | [9] 5.08%

O=C(O)c1ccc(-n2cc(CNc3ccc(F)cc3)c(-c3ccc(C(F)(F)F)cc3)n2)cc1
inactive: [1] 109% | [2] 86.5% | [3] 71.8% | [4] 106% | [5] 86.8% | [6] 95.2% | [7] 95% | [8] 84.1% | [9] 88.8% | [10] 87%

C/C=C/[C@@H]1C=C[C@@H]2C[C@H](C)CC[C@H]2[C@]1(C)/C(O)=C1/C(=O)[C@H](CO)N(C)C1=O
inactive: [1] 59.2% | [2] 36.5% | [3] 43.4% | [4] 118% | [5] 70.5% | [6] 75% | [7] 57.3% | [8] 49.1% | [9] 67.9%
active: [10] 6.87%

C#CCOc1ccccc1C(Nc1ccccc1)c1nnnn1C1CCCCC1 (stereo not given)
inactive: [1] 98.1% | [2] 89.7% | [3] 101% | [4] 91.9% | [5] 94.5% | [6] 101% | [7] 89.6% | [8] 109% | [9] 95.2% | [10] 96.1%

Nc1cc(F)ccc1NC(=O)c1ccc(NC(=O)C/C=C/c2cccnc2)cn1
inactive: [1] 24.6% | [3] 17.8% | [4] 21.4% | [5] 29.1% | [6] 34.9% | [7] 13.8% | [8] 27.4% | [9] 21.1% | [10] 20.4%
active: [2] -3.11%

Oc1ccccc1-c1nnc(SCc2ccc(O)c3ncccc23)o1
inactive: [1] 43.3% | [2] 13.5% | [3] 26.4% | [4] 68.4% | [5] 35.9% | [6] 19.5% | [7] 53% | [8] 29.7% | [10] 49%
active: [9] 6.2%

COc1cc(CNC(=O)Cc2ccccc2[N+](=O)[O-])ccc1OCC(=O)NO
inactive: [1] 97.4% | [2] 118% | [3] 101% | [4] 104% | [5] 116% | [6] 107% | [7] 108% | [8] 126% | [9] 108% | [10] 106%

CC(=O)C1=NN(c2ccc(Cl)cc2)C(=O)CN1C
inactive: [1] 102% | [2] 115% | [3] 102% | [4] 95% | [5] 114% | [6] 113% | [7] 103% | [8] 123% | [9] 107% | [10] 105%

COc1cc(C(=O)C[n+]2ccc3ccccc3c2)cc(OC)c1OC
inactive: [1] 102% | [2] 111% | [3] 100% | [4] 102% | [5] 104% | [6] 97.1% | [7] 95.8% | [8] 105% | [9] 94% | [10] 101%

O=C(CCCCCCN1CC(=O)N2[C@@H](c3cccc(Cl)c3)c3[nH]c4ccccc4c3C[C@H]2C1=O)NO
active: [7] 4.61%
inactive: [1] 39.5% | [2] 15% | [3] 34.8% | [4] 54.3% | [5] 61% | [6] 51.8% | [8] 36.3% | [9] 69.3% | [10] 94.3%

Cc1ccc(-n2cc(/C=C/C(=O)c3ccc(S(C)(=O)=O)cc3)c(-c3ccc(S(C)(=O)=O)cc3)n2)cc1
inactive: [1] 44% | [2] 92.3% | [3] 97.5% | [4] 98.3% | [5] 109% | [6] 105% | [7] 69.2% | [8] 75.9% | [9] 103% | [10] 64%

COc1ccc(N2CCN(C(=O)CSc3ccc(-c4nc5cc(C)c(C)cc5[nH]4)cn3)CC2)cc1
inactive: [1] 43.6% | [2] 17.1% | [3] 56.4% | [4] 93.5% | [5] 37.6% | [6] 94.6% | [7] 68.2% | [8] 80.4% | [9] 94.8% | [10] 49.3%

O=C(NCCCNc1cc(-c2cn(-c3ccccc3)nc2-c2cccc(O)c2)ccn1)Nc1ccc(F)cc1
inactive: [1] 17.4% | [3] 21.2% | [4] 37.8% | [5] 30.9% | [6] 31.5% | [7] 19.2% | [8] 28.4% | [10] 20.9%
active: [2] -31.1% | [9] -21.4%

COc1cc(/C=C2\SC(=O)NC2=O)ccc1OCC(=O)Nc1ccc(C(=O)/C=C/c2cc3ccccc3nc2Cl)cc1
inactive: [1] 27.7% | [3] 84% | [4] 109% | [5] 52.9% | [6] 104% | [7] 92.6% | [8] 104% | [9] 99.1% | [10] 97.9%
active: [2] -1.87%

CSc1ccc(/C(=N/N=C(N)N)c2ccccc2)cc1
active: [8] 2.28%
inactive: [1] 19.7% | [2] 17.9% | [3] 29.5% | [4] 48.3% | [5] 67.2% | [6] 66.2% | [7] 21.8% | [9] 31.8% | [10] 40.3%

CC(=O)NC(C)(C)C(=O)N[C@@H](C)C(=O)NC(C)(C)C(=O)N[C@@H](C)C(=O)NC(C)(C)C(=O)N[C@@H](C)C(=O)N[C@@H](CCC(N)=O)C(=O)NC(C)(C)C(=O)N[C@H](C(=O)NC(C)(C)C(=O)NCC(=O)N[C@@H](CC(C)C)C(=O)NC(C)(C)C(=O)N1CCC[C@H]1C(=O)N[C@H](C(=O)NC(C)(C)C(=O)NC(C)(C)C(=O)N[C@@H](CCC(N)=O)C(=O)N[C@@H](CCC(N)=O)C(=O)N[C@H](CO)CC1CCCCC1)C(C)C)C(C)C
inactive: [1] 43.6% [5 µM] | [3] 44.2% [5 µM] | [4] 55.1% [5 µM] | [5] 23.8% [5 µM] | [6] 45.1% [5 µM] | [7] 49.3% [5 µM] | [8] 35% [5 µM] | [9] 62.1% [5 µM] | [10] 96.9% [5 µM]
active: [2] -3.49% [5 µM]

CCN(CC)CCCC(C)NCC(=O)NC(c1ccc2c(c1)OCO2)c1cc(Cl)c2cccnc2c1O (stereo not given)
inactive: [1] 39.2% | [2] 27.9% | [3] 25.2% | [4] 40.6% | [5] 11.5% | [6] 40.6% | [7] 20.9% | [8] 10.8% | [9] 79.7% | [10] 38.6%

NS(=O)(=O)Oc1ccc2nc(Nc3ccc(F)c(F)c3)ccc2c1
inactive: [1] 60.5% | [2] 86.7% | [3] 96.1% | [4] 91.6% | [5] 88.9% | [6] 111% | [7] 94.4% | [9] 104%

CNC(=O)c1cc(Oc2ccc3nc(NC(=O)c4cc(C)cc(C)c4)sc3c2)ccn1
inactive: [1] 30.9% | [2] 51.9% | [3] 91.1% | [4] 104% | [5] 77% | [6] 97.4% | [7] 88.7% | [9] 85.8% | [10] 76%

Fc1ccc(-c2cc3nc(C(Cl)Cl)nc(-c4cccs4)n3n2)cc1
active: [2] -3.54% | [4] 9.21% | [8] -26.2% | [9] -5.63% | [10] 5.56%
inactive: [1] 83.8% | [3] 24% | [5] 29.8% | [6] 32% | [7] 61.2%

Cc1ccc(/C=C/c2nn3c(-c4ccco4)nnc3s2)cc1
inactive: [1] 77.3% | [2] 95.4% | [3] 100% | [4] 100% | [5] 102% | [6] 115% | [7] 107% | [9] 116%
